“And” between values parts separate entries of the source, which are not always exact repeats. Equal entries are not always repeated. Values without a mark were called inactive. Results filed as inconclusive are left out. The source made the active and inactive calls. Unless noted, calls come from the whole dose curve; as a rule, active = well fitted curve in the direction sought with a large enough effect in the repeat runs; inconclusive = weak or mixed curves; inactive = no such curve, though single readings can be large; an effect the other way counts as inactive or inconclusive.

Assay [1] is described as follows: qHTS assay to identify small molecule antagonists of the estrogen related receptor (ERR) signaling pathway from Tox21 library - cell viability counter screen (AID 1224834). Note: nearly all actives have a fitted effect of over 30% in size. Note: potency is the fitted concentration of half-maximal effect. Summed up: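 Multiplexed viability counter screen in ERR cells: 17.5 h compound exposure at 37 C, CellTiter-Fluor added, 30 min at 37 C/5% CO2, fluorescence read.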
The target of assay [2] is Luciferin 4-monooxygenase (Photinus pyralis) (UniProt P08659). Nature of the assay: qHTS assay to identify small molecule inhibitors of firefly luciferase (AID 1224835). Note: nearly all actives have a fitted effect of over 25% in size. Summed up:
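Biochemical qHTS: compounds run as interplate titrations against purified firefly enzyme, with D-luciferin and ATP each at its KM concentration. Light output recorded by CCD imaging.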
Background: Quantitative high-throughput screening tests each substance at several concentrations.

Assay [3] is described as follows: qHTS assay to identify small molecule agonists of the constitutive androstane receptor (CAR) signaling pathway - cell viability counter screen (AID 1224836). Note: nearly all actives have a fitted effect of over 45% in size. In short, it runs like this: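 Cells were seeded and incubated 4 hrs. Compounds were added across 15 concentrations together with PK11195 at 0.75 uM final. Plates were incubated 23 hrs at 37 C. CellTiter-Fluor was added and fluorescence measured.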

Assay [4] in a line: qHTS assay to identify small molecule antagonists of the constitutive androstane receptor (CAR) signaling pathway - cell viability counter screen (AID 1224837). Note: nearly all actives have a fitted effect of over 45% in size. Summed up: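 Read-out: CellTiter-Fluor fluorescence after 23 hr at 37 C/5% CO2. Cells: HepG2 double-stable for hCAR and CYP2B6-2.2kb. Compounds tested at 15 concentrations in the presence of CITCO, final concentration 50 nM.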

In assay [5] the target is Nuclear receptor subfamily 1 group I member 3 (Homo sapiens) (UniProt Q14994). Description: qHTS assay to identify small molecule antagonists of the constitutive androstane receptor (CAR) signaling pathway (AID 1224838).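 Note: HepG2 cells stably expressing hCAR with CYP2B6 luciferase reporter stimulated by CITCO; nearly all actives have a fitted effect of over 40% in size.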 Summed up:
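Read-out: ONE-Glo luciferase luminescence after 30 min at room temperature. HepG2-CYP2B6-hCAR double-stable cells, compounds in 15-point titration plus 50 nM CITCO final, 24 h at 37 C/5% CO2.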

Assay [6] has the same target. Description: qHTS assay to identify small molecule agonists of the constitutive androstane receptor (CAR) signaling pathway (AID 1224839).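 Note: HepG2 cells stably carrying human CAR and a CYP2B6 luciferase reporter; nearly all actives have a fitted effect of over 15% in size.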 Summed up: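 Cells were plated and incubated 4 hrs, then dosed with compounds at 15 concentrations. PK11195 was added to 0.75 uM final. After 24 hrs at 37 C, luciferase luminescence was measured.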
The nature of assay [7]: qHTS assay to identify small molecule antagonists of the estrogen related receptor signaling pathway with the pleiotropic PPARgamma coactivator (PGC) from Tox21 10K library - cell viability counter screen (AID 1224840; active = well fitted cell-killing curve with a large enough effect in the repeat runs, not every such curve was filed as active; note: nearly all actives have a fitted effect of over 40% in size). In short, it runs like this:
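Fluorescence read-out of CellTiter-Fluor viability reagent, added after cells had been exposed to compound in DMSO for 17.5 h at 37 C; 30 min development at 37 C/5% CO2. Cells: PGC/ERR line, 2,000/well.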

Assay [8] is described as follows: qHTS assay to identify small molecule antagonists of the estrogen related receptor signaling pathway with the pleiotropic PPARgamma coactivator (PGC) from Tox21 10K library (AID 1224841; call rule not given here; note: actives are mostly falling curves and most rising ones were filed inactive; nearly all actives have a fitted effect of over 50% in size; note: potency is the fitted concentration of half-maximal effect). Summed up: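 Luminescence read-out (One-Glo luciferase reagent, 30 min at room temperature) from PGC/ERR cells exposed to DMSO-dissolved test compounds for 18 h at 37 C; cells, 2,000 per well, had been preincubated 6 h before compound transfer.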

A short description of assay [9]: qHTS assay to identify small molecule agonists of the estrogen related receptor signaling pathway with the pleiotropic PPARgamma coactivator (PGC) from Tox21 10K library (AID 1224842). Note: nearly all actives have a fitted effect of over 15% in size. Summed up: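 PGC/ERR reporter cell line, 2,000 cells per well, incubated 6 h at 37 C before 23 nL compound in DMSO was added. After 18 h at 37 C, One-Glo luminescence read following 30 min at room temperature.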

Assay [10] is described as follows: qHTS assay to identify small molecule agonists of the hypoxia (HIF-1) signaling pathway - cell viability counter screen (AID 1224844; calls by dose curve; note: nearly all actives have a fitted effect of over 50% in size). Summed up:
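CellTiter-Glo luminescence read-out, 30 min RT, taken in the same wells as the beta-lactamase HRE reporter assay; HRE-bla ME-180 cells, 0.5% dialyzed FBS, 17 hr compound treatment at 37C, 5% CO2.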

Assay [11] is described as follows: qHTS assay to identify small molecule agonists of H2AX (AID 1224845; active = well fitted activation curve with a large enough effect in the signal ratio in the repeat runs, not every such curve was filed as active; the % refers to the signal ratio). Summed up: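 Wild-type CHO-K1 cells, plated overnight, exposed 3hr at 37C to 15 concentrations (0.76% DMSO final). Lysed, then HTRF anti-pH2AX (S139) cryptate and anti-H2AX-d2 antibodies, 24 hr room temperature; 665/620 nm emission read.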
Assay [12] in a line: qHTS assay to identify small molecule agonists of the hypoxia (HIF-1) signaling pathway (AID 1224846; active = well fitted activation curve with a large enough effect in the signal ratio in the repeat runs, not every such curve was filed as active; the % refers to the signal ratio). Summed up: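 Beta-lactamase FRET read-out (CCF4-AM substrate) from ME-180 cells carrying an HRE-driven bla reporter, after 17 hrs compound exposure at 37C/5% CO2. Cells were seeded at 2,000 per well in 0.5% dialyzed FBS medium and preincubated 5 hrs.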
Assay [13] in a line: qHTS assay to identify small molecule agonists of H2AX - cell viability counter screen (AID 1224847; calls by dose curve; note: top concentration of the series differs between compounds; nearly all actives have a fitted effect of over 30% in size). In short, it runs like this:
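Cytotoxicity counter screen in wild-type CHO-K1 cells: a 3 hr compound treatment at 37C across 15 concentrations, followed by CellTiter-Glo luminescence to gauge viable cells.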

Assay [14] is described as follows: qHTS assay to identify small molecule antagonists of the estrogen related receptor (ERR) signaling pathway from Tox21 library (AID 1224848). Note: nearly all actives have a fitted effect of over 50% in size. Note: potency is the fitted concentration of half-maximal effect. Summed up: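 Compounds dissolved in DMSO are pin-transferred onto ERR reporter cells (2,000 per well) that have settled for 6 h at 37 C. Plates then incubate 18 h at 37 C before ONE-Glo luciferase reagent and a luminescence read 30 min later.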

Assay [15] can be described thus: qHTS assay to identify small molecule agonists of the estrogen related receptor (ERR) signaling pathway from Tox21 library (AID 1224849; calls by dose curve; note: nearly all actives have a fitted effect of over 15% in size). As to conditions: ERR reporter cell line, ONE-Glo luciferase, 18 h. In short, it runs like this:
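Luminescence readout (ONE-Glo, 30 min RT) after 18 h compound exposure at 37 C of NTP-supplied ERR reporter cells; cells were plated 6 h before compound addition by pin tool.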

The nature of assay [16]: qHTS RealTime-Glo MT Cell Viability Assay in HepG2 cells - 24 hour (AID 1224867). Note: nearly all actives have a fitted effect of over 50% in size. Summed up: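 HepG2 suspension premixed with RealTime-Glo reagents is plated at 600 cells per well and left 5 h at 37 C/5% CO2. Compounds in DMSO then go in, and bioluminescence reflecting viable cell number is recorded over 40 h.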
The nature of assay [17]: qHTS RealTime-Glo MT Cell Viability Assay in HEK293 cells - 32 hour (AID 1224868). Note: nearly all actives have a fitted effect of over 50% in size. Note: potency is the fitted concentration of half-maximal effect. Summed up: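 Reads taken at 0, 8, 16, 24, 32 and 40 h from the same wells. HEK293 cells (600/well) carried RealTime-Glo reagents from seeding, with compound added after a 5 h settle at 37 C.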
Assay [18] in a line: A CellTox Green Cytotoxicity Assay to monitor cytotoxicity in HEK293 cells - 0 hour (AID 1224869). Note: nearly all actives have a fitted effect of over 50% in size. Summed up:
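Read-out: fluorescence of a cell-impermeant cyanine dye staining DNA of dead cells, proportional to cytotoxicity. HEK293, 600 cells/well with reagent, compound (23 nL DMSO) added after 5 h; reads at 0, 8, 16, 24, 32, 40 h.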

Assay [19] in a line: qHTS RealTime-Glo MT Cell Viability Assay in HepG2 cells - 40 hour (AID 1224870). Note: nearly all actives have a fitted effect of over 50% in size. Summed up: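 HepG2 cells (600/well) mixed with RealTime-Glo MT reagent, settled 5 h at 37 C/5% CO2 before compound addition. Nonlytic NanoLuc luminescence from viable-cell prosubstrate reduction read repeatedly during 40 h treatment at 37 C.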
The target in assay [20] is Thyrotropin receptor (Homo sapiens) (UniProt P16473). Nature of the assay: qHTS assay to identify small molecule agonists of the thyroid stimulating hormone receptor (TSHR) signaling pathway (AID 1224843; calls by dose curve; note: nearly all actives have a fitted effect of over 45% in size). In short, it runs like this: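 HEK293/TSHR, 800 cells/well; cpd 30 min RT; add cAMP-d2 + anti-cAMP-cryptate, 1 h RT; fluorescence read on plate reader. 15-pt titration, n=3.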
Chain of Thyrotropin receptor (Homo sapiens) (P16473 whole entry, looked up): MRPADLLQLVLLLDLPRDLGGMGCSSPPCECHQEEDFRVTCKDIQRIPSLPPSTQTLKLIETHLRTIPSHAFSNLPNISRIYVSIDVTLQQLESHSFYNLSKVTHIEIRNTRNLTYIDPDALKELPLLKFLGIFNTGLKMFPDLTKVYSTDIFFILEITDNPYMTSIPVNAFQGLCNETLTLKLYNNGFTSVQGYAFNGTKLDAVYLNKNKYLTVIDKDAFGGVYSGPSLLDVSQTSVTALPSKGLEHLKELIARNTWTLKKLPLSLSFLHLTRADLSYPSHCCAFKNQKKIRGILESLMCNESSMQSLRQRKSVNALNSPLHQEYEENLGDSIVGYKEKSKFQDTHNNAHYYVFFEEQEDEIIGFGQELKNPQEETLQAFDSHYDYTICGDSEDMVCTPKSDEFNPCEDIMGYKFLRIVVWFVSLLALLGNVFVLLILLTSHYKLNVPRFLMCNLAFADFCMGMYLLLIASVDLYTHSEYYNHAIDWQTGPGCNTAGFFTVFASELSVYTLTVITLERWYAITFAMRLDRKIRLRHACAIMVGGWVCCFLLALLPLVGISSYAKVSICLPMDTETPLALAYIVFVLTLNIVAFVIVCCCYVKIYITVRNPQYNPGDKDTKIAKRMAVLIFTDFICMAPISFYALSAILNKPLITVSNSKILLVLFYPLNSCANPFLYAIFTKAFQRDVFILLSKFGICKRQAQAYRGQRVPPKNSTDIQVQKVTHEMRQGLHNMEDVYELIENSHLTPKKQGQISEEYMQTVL
% is set by controls: 0 for no effect and ±100 for the full control effect.

Chain of Nuclear receptor subfamily 1 group I member 3 (Homo sapiens) (Q14994 whole entry, looked up): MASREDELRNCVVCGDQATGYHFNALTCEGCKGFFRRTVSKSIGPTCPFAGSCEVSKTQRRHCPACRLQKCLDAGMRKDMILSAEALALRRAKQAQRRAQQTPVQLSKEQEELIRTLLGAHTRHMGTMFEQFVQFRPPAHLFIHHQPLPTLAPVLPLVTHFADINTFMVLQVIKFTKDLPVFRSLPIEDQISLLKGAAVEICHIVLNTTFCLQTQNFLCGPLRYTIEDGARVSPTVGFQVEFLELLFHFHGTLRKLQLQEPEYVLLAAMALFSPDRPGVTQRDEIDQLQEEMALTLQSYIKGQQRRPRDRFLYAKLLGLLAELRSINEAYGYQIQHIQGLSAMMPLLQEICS
Chain of Luciferin 4-monooxygenase (Photinus pyralis) (P08659 whole entry, looked up): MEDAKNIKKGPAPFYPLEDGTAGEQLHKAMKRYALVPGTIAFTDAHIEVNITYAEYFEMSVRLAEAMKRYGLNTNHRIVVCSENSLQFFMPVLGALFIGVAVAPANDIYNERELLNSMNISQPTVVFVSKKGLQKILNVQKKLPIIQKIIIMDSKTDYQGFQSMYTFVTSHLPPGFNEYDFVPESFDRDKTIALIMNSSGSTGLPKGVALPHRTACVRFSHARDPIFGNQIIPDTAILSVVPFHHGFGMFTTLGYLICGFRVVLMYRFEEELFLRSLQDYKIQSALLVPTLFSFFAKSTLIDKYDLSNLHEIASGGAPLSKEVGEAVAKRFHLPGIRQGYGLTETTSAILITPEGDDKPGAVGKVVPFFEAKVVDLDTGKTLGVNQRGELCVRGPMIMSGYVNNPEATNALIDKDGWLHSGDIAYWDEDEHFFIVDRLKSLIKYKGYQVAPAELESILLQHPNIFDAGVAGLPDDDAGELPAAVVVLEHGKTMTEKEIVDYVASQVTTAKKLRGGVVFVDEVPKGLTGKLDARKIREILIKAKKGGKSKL

As for `COc1ccc2cc3[n+](cc2c1OC)CCc1cc2c(cc1-3)OCO2`, the Potency in assay [1] is 27.5 µM (active); in assay [8], 3.88 µM (active) and 7.5 µM (active); in [14] it was 976 nM (active) and 3.35 µM (active); in assay [17] it was 4.93 µM (active) and 10.7 µM (active). Further, the Potency entry in assay [2], in assay [3], in [4], in [5], in assay [6] and in assay [7] was “inactive” each time. Further, the Potency result in [9], in assay [10], in assay [11], in assay [13], in assay [16] and in assay [18] was “inactive” in each case. Moreover, the Potency entry in assay [19] was “inactive”. The compound was classed as inactive in assay [12]. Moreover, the activity change, positive = activation in [15] (at 42.5 µM (top of the series)) is -43.6%; in [15] (at 92.4 µM (top of the series)), -64.1%.

In the case of `COc1ccccc1[N+](=O)[O-]`, the Potency entry in [1], in assay [2], in assay [3], in assay [4], in [5] and in [6] was “inactive” each time. Besides, the Potency result in [7], in assay [8], in [9], in assay [10], in assay [11] and in assay [13] was “inactive” in each case. Moreover, the Potency entry in assay [14], in [16], in assay [17], in assay [18] and in [19] was “inactive” in each case. Moreover, the compound was called inactive in assay [12]. Also, the activity change, positive = activation in [15] (at 92.4 µM (top of the series)) is 2.88%.

As to `CC(C)c1ccc(C(C)C)cc1`, the Potency result in [1], in assay [2], in assay [3], in assay [4], in assay [5] and in [6] was “inactive” in each case. In addition, the Potency entry in assay [7], in [20], in assay [10], in assay [11], in [13] and in assay [16] was “inactive” throughout. For the same compound, the Potency result in assay [17], in [18] and in [19] was “inactive” in each case. In addition, the compound was classed as inactive in [12].

`CCc1cccc(CC)c1N`: the Potency result in assay [1], in assay [2], in assay [3], in [4], in assay [5] and in [6] was “inactive” throughout. Further, the Potency entry in assay [7], in assay [20], in assay [10], in assay [11], in assay [13] and in assay [16] was “inactive” each time. Further, the Potency result in assay [17], in assay [18] and in assay [19] was “inactive” each time. Besides, in assay [12], the compound was called inactive.

Take `Cc1ccc(C(C)C)cc1`: the Potency result in [1], in [2], in [3], in assay [4], in assay [5] and in assay [6] was “inactive” in each case. Also, the Potency entry in assay [7], in assay [20], in [10], in [11], in [13] and in assay [16] was “inactive” throughout. The Potency result in assay [17], in assay [18] and in assay [19] was “inactive” in each case. Besides, the outcome in assay [12] was inactive.

As to `C[Si](C)(C)N[Si](C)(C)C`, the Potency entry in [1], in [2], in [3], in assay [4], in [5] and in assay [6] was “inactive” throughout. Moreover, the Potency result in assay [7], in assay [20], in [10], in [11], in [13] and in assay [16] was “inactive” throughout. Moreover, the Potency result in assay [17], in [18] and in [19] was “inactive” throughout. In addition, the compound was called inactive in assay [12].

As for `Cc1ccc([N+](=O)[O-])cc1N`, the Potency entry in assay [1], in assay [2], in assay [3], in [4], in assay [5] and in assay [6] was “inactive” throughout. Also, the Potency result in assay [7], in assay [20], in [10], in [11], in assay [13] and in [16] was “inactive” each time. Moreover, the Potency result in assay [17], in [18] and in [19] was “inactive” each time. In [12], the compound was classed as inactive.

Turning to `O=C1C(N(CO)C(=O)NCO)N(CO)C(=O)N1CO` (stereo not given), the Potency entry in [1], in [2], in assay [3], in [4], in [5] and in assay [6] was “inactive” in each case. The Potency entry in [7], in [20], in [10], in assay [11], in assay [13] and in [16] was “inactive” in each case. Moreover, the Potency entry in [17], in [18] and in assay [19] was “inactive” in each case. Moreover, the call in [12] was inactive.
